Measured values as given in PubChem BioAssay (Tox21).
Values joined by “and” are separate entries in the source; they are usually repeats but may differ in a detail not shown here. Identical values can stand only once. Values without a mark were called inactive. Records with an inconclusive call do not appear. A call without a number means that no potency is given here. Active and inactive are the calls of the source. Unless noted, calls come from the whole dose curve; as a rule, active = well fitted curve in the direction sought with a large enough effect in the repeat runs; inconclusive = weak or mixed curves; inactive = no such curve, though single readings can be large; an effect the other way counts as inactive or inconclusive.

Columns and labels:
[1] = qHTS assay for small molecule agonists of the p53 signaling pathway (AID 651631; calls by dose curve; note: nearly all actives have a fitted effect of over 15% in size; note: potency is the fitted concentration of half-maximal effect)
How it was run: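 Fluorescence intensity from cleaved LiveBLAzer B/G substrate (2 h, room temperature) served as the signal. Beforehand, HCT-116 reporter cells bearing p53 response elements were treated 16 h at 37 °C with DMSO-dissolved compounds.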

[2] = qHTS assay for small molecules that induce genotoxicity in human embryonic kidney cells expressing luciferase-tagged ATAD5 (AID 651632); note: nearly all actives have a fitted effect of over 15% in size
How it was run: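 HEK293T cells carrying luciferase-tagged ATAD5 were given compound or DMSO vehicle and incubated 16 hr at 37C, 5% CO2. Luciferase activity was read after 30 min at room temperature with Amplite; a rise signals genotoxic stress.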

[3] = qHTS assay for small molecule agonists of the p53 signaling pathway - cell viability (AID 651633; calls by dose curve;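 note: p53RE-bla HCT reporter cells with a stable beta-lactamase p53 reporter; series mostly up to about 83 µM; nearly all actives have a fitted effect of over 30% in size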)
How it was run: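 p53RE-bla cells were treated with compound for 16 hours at 37 C. Cytotoxicity was then measured as CellTiter-Glo luminescence after 30 min at room temperature.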

[4] = qHTS assay for small molecules that induce genotoxicity in human embryonic kidney cells expressing luciferase-tagged ATAD5 - cell viability (AID 651634; calls by dose curve; note: nearly all actives have a fitted effect of over 25% in size; note: potency is the fitted concentration of half-maximal effect)
How it was run: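 HEK293T cells carrying luciferase-tagged ATAD5, 2,000 cells/well, exposed to compound for 15.5 hr at 37C. Viability read as live-cell protease activity by CellTiter-Fluor fluorescence after 30 min at 37C.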

[5] = qHTS assay for small molecule disruptors of the mitochondrial membrane potential - cell viability (AID 720634; calls by dose curve; note: nearly all actives have a fitted effect of over 20% in size; note: potency is the fitted concentration of half-maximal effect)
How it was run: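 HepG2 cells, 2,000 per well, attached overnight, then treated 1 hr at 37 C, 5% CO2. Viability read as ATP by CellTiter-Glo luminescence after 30 min at room temperature. Read in the same wells as the m-MPI membrane-potential dye assay.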

[6] = qHTS assay for small molecule disruptors of the mitochondrial membrane potential (AID 720635); note: potency is the fitted concentration of half-maximal effect
How it was run: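 HepG2 cells exposed to compound 1 hr at 37C, then Mito-MPS dye 30 min. Ratio read of aggregate (540/590 nm) versus monomer (490/535 nm) fluorescence.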

[7] = qHTS assay to test for compound auto fluorescence at 590 nm (red) in HepG2 cells (AID 720674)
How it was run: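 Fluorescence at 590 nm emission following 540 nm excitation was recorded from HepG2 wells one hour after compound transfer, with DMSO-only wells as vehicle and Rose Bengal sodium equivalency as the scale.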

[8] = qHTS assay to test for compound auto fluorescence at 535 nm (green) in HepG2 cells (AID 720675)
[9] = qHTS assay to test for compound auto fluorescence at 460 nm (blue) in HEK293 cells (AID 720678)
How it was run: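 HEK293 cells (2,000 per well, medium with 10% dialyzed FBS) attached for 4-5 hr at 37C, then received compound and stood overnight at 37C, 5% CO2. Blue fluorescence was read at Ex/Em 405/460 nm and expressed relative to triamterene.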

[10] = qHTS assay to test for compound auto fluorescence at 590 nm (red) in HEK293 cells (AID 720679)
How it was run: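 HEK293 cells (2,000/well, medium with 10% dialyzed FBS) attached for 4-5 hr at 37C, received 23 nL compound and were incubated overnight at 37C, 5% CO2. Red fluorescence was then read at 540/590nm Ex/Em, referenced to Rose Bengal sodium.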

[11] = qHTS assay to test for compound auto fluorescence at 535 nm (green) in HEK293 cells (AID 720680)
[12] = qHTS assay to test for compound auto fluorescence at 460 nm (blue) in HEK293 cell free culture (AID 720681)
How it was run: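 Compounds were added to cell-free DMEM with 10% FBS and fluorescence read directly. The blue channel used 405 nm excitation and 460 nm emission, with triamterene as the reference fluorophore.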

[13] = qHTS assay to test for compound auto fluorescence at 535 nm (green) in HEK293 cell free culture (AID 720682)
How it was run: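 Intrinsic compound fluorescence is measured in culture medium containing 10% FBS, with excitation at 485 nm and detection at 535 nm, referenced to fluorescein.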

[14] = qHTS assay to test for compound auto fluorescence at 590 nm (red) in HEK293 cell free culture (AID 720683)
How it was run: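 Cell-free wells of DMEM with 10% FBS received compound, and intrinsic fluorescence was read at excitation/emission 540/590 nm. Values expressed as equivalence to Rose Bengal sodium.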

[15] = qHTS assay to test for compound auto fluorescence at 590 nm (red) in HepG2 cell free culture (AID 720684)
How it was run: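 Compounds are added to culture medium (MEM, 10% FBS) lacking cells, then fluorescence is read at excitation 540 nm, emission 590 nm, with Rose Bengal sodium as the equivalency standard.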

[16] = qHTS assay to test for compound auto fluorescence at 460 nm (blue) in HepG2 cell free culture (AID 720685)
How it was run: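 Compound (23 nL) or DMSO pinned into cell-free MEM with 10% FBS; blue fluorescence read at 405/460 nm excitation/emission, expressed as auto-fluorescence equivalency to triamterene.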

[17] = qHTS assay to test for compound auto fluorescence at 535 nm (green) in HepG2 cell free culture (AID 720686)
[18] = qHTS assay to test for compound auto fluorescence at 460 nm (blue) in HepG2 cells (AID 720687)
How it was run: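 HepG2 cells in MEM with 10% FBS, attached overnight at 37 C, were exposed to compound or DMSO for 1 hr at 37 C, 5% CO2. Blue fluorescence was read at 405/460 nm, with triamterene as reference fluorophore.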

[19] = target: Glucocorticoid receptor (Homo sapiens) (UniProt P04150); experiment: qHTS assay to identify small molecule agonists of the glucocorticoid receptor (GR) signaling pathway (AID 720691; active = well fitted activation curve with a large enough effect in the signal ratio in the repeat runs, not every such curve was filed as active; the % refers to the signal ratio)
Chain of Glucocorticoid receptor (Homo sapiens) (P04150 whole entry, looked up): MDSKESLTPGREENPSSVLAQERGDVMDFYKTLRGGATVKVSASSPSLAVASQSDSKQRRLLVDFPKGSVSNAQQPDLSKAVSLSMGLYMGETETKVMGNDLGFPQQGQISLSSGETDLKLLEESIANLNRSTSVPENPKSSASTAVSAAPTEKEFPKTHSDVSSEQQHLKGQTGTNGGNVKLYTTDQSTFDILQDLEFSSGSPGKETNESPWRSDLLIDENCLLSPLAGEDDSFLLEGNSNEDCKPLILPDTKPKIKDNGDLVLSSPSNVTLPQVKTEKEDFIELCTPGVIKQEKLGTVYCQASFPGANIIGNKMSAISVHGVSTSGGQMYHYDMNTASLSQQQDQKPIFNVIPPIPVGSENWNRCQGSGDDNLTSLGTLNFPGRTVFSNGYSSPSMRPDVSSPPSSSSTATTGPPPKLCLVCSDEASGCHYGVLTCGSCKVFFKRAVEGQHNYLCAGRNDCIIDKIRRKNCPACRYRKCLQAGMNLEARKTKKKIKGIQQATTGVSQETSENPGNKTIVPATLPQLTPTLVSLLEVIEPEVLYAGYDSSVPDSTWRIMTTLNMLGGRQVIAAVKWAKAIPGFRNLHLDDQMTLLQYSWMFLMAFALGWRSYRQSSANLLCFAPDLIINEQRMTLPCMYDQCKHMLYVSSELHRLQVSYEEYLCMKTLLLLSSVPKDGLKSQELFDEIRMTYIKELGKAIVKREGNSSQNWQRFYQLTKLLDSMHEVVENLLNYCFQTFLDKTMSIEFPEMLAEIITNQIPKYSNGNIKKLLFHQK
How it was run: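 GR-bla HeLa cells carrying a GRE-driven beta-lactamase reporter, exposed to compounds for 18 h at 37 C. Reporter activation read as fluorescence after 2 h with LiveBLAzer B/G FRET substrate at room temperature.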

[20] = target: Glucocorticoid receptor (Homo sapiens) (UniProt P04150); experiment: qHTS assay to identify small molecule antagonists of the glucocorticoid receptor (GR) signaling pathway (AID 720692; active = well fitted inhibition curve with a large enough effect in the signal ratio in the repeat runs, not every such curve was filed as active; the % refers to the signal ratio)
How it was run: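 GR-bla HeLa cells carrying a GRE-driven beta-lactamase reporter received compound after 4 h plating, then dexamethasone (5 nM final). After 18 h at 37C, the FRET substrate was loaded for 2 h at room temperature and fluorescence read.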

Row | Compound | Potency [1] | outcome [2] | Potency [3] | Potency [4] | Potency [5] | Potency [6] | outcome [7] | outcome [8] | outcome [9] | outcome [10] | outcome [11] | outcome [12] | outcome [13] | outcome [14] | outcome [15] | outcome [16] | outcome [17] | outcome [18] | Potency [19] | Potency [20]
1 | OCC(Cl)CCl (configuration not stated) | inactive | inactive | inactive | inactive | inactive | inactive | inactive | inactive | inactive | inactive | inactive | inactive | inactive | inactive | inactive | inactive | inactive | inactive | inactive | 
2 | NC(=O)OCCCc1ccccc1 | inactive | inactive | inactive | inactive | inactive | inactive | inactive | inactive | inactive | inactive | inactive | inactive | inactive | inactive | inactive | inactive | inactive | inactive | inactive | inactive
3 | CCSC(=O)Cl | inactive | inactive | inactive | inactive | inactive | inactive | inactive | inactive | inactive | inactive | inactive | inactive | inactive | inactive | inactive | inactive | inactive | inactive |  | inactive
4 | CS(=O)(=O)Cl | inactive | inactive | inactive | inactive | inactive | inactive | inactive | inactive | inactive | inactive | inactive | inactive | inactive | inactive | inactive | inactive | inactive | inactive |  | 
5 | C[C@H]1CCCC(=O)CCC/C=C/c2cc(O)cc(O)c2C(=O)O1 | 9.33 µM (active) and 22.4 µM (active) | inactive | inactive | 20.9 µM (active) | 11.7 µM (active) and 20 µM (active) | 2.34 µM (active) and 4.47 µM (active) | inactive | inactive | inactive | inactive | inactive | inactive | inactive | inactive | inactive | inactive | inactive | inactive |  | 
6 | CCOC(=O)NC(C)(C)Cc1ccc(Cl)cc1 | inactive | inactive | inactive | inactive | inactive | inactive | inactive | inactive | inactive | inactive | inactive | inactive | inactive | inactive | inactive | inactive | inactive | inactive | inactive | inactive
7 | CCC1(CC)C(=O)C=CNC1=O | inactive | inactive | inactive | inactive | inactive | inactive | inactive | inactive | inactive | inactive | inactive | inactive | inactive | inactive | inactive | inactive | inactive | inactive | inactive | inactive
8 | O=C(Cl)CCl | inactive | inactive | inactive | inactive | inactive | inactive | inactive | inactive | inactive | inactive | inactive | inactive | inactive | inactive | inactive | inactive | inactive | inactive |  | 
9 | CCC1(c2ccccc2)CCC(=O)NC1=O (configuration not stated) | inactive | inactive | inactive | inactive | inactive | inactive | inactive | inactive | inactive | inactive | inactive | inactive | inactive | inactive |  | inactive |  | inactive |  | 
10 | CCCOC(=O)Cc1ccc(OCC(=O)N(CC)CC)c(OC)c1 | inactive | inactive | inactive | inactive | inactive | inactive | inactive | inactive | inactive | inactive | inactive | inactive | inactive | inactive | inactive | inactive |  | inactive |  | 
11 | S=C=S | inactive | inactive | inactive | inactive | inactive | inactive | inactive | inactive | inactive | inactive | inactive | inactive | inactive | inactive | inactive | inactive | inactive | inactive |  | inactive
12 | Clc1nc(Cl)nc(Nc2ccccc2Cl)n1 | inactive | inactive | inactive | inactive | inactive | inactive | inactive | inactive | inactive | inactive | inactive | inactive | inactive | inactive | inactive | inactive |  | inactive | inactive | inactive
13 | CC1=C2[C@H]3OC(=O)[C@@H](C)[C@@H]3CC[C@@]2(C)C=CC1=O | inactive | inactive | inactive | inactive | inactive | inactive | inactive | inactive | inactive | inactive | inactive | inactive | inactive | inactive | inactive | inactive |  | inactive | inactive | inactive
